Source: PubChem BioAssay (National Center for Advancing Translational Sciences (NCATS))
TDP1 cell noCPT = qHTS for Inhibitors of human tyrosyl-DNA phosphodiesterase 1 (TDP1): qHTS in cells in absence of CPT | DT40 Tdp1-/- hTDP1 cells, no CPT, ATP luminescence, 48 h | Potency, µM (series often up to 46.2 µM), for the others: at the top dose activity change, negative = growth inhibition, usual class: inhibitors | hit rate 15% among 420,000 | AID 686978, 2013; note: potency is the fitted concentration of half-maximal effect; % is set by controls: 0 for no effect and ±100 for the full control effect; nearly all actives have a fitted effect of over 55% in size
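Chicken DT40 Tdp1-/- cells complemented with human TDP1, screened without camptothecin (DMSO vehicle only), 400 cells/well. Compounds pin-transferred, cells incubated at 37 °C for at least 48 hr. Growth read as ATP-dependent luminescence (CellTiter-Glo, 30 min at RT).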
IL1B secr inh = qHTS for Inhibitors of Inflammasome Signaling: IL-1-beta AlphaLISA Primary Screen. activity change, % at 57.5 µM. hit rate 4.7% among 360,000. THP-1 LPS/ATP IL-1B secretion, AlphaLISA, 16 h; hits give low values; in the data active = activity change below about -50%; inconclusive = mostly about -30% to -49%; note: % is set by controls: 0 for no effect and ±100 for the full control effect
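THP-1 cells pretreated 1 hr with compounds (up to 57.5 uM final), then stimulated with LPS (250 ng/mL final) plus ATP (1.25 mM final); secreted IL-1B measured by AlphaLISA after 16 hr, decreased signal indicating inhibition.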
TDP1 cell CPT = qHTS for Inhibitors of human tyrosyl-DNA phosphodiesterase 1 (TDP1): qHTS in cells in presence of CPT | hit rate 12% among 420,000 | AID 686979, 2013 | chicken DT40 Tdp1-/-;hTDP1 cells + 20 nM CPT, ATP luminescence, 48 h | Potency, µM (highest dose often 46.2 µM), inactives show at the top dose activity change, negative = growth inhibition, hits mostly inhibitors; note: potency is the fitted concentration of half-maximal effect; % is set by controls: 0 for no effect and ±100 for the full control effect; nearly all actives have a fitted effect of over 55% in size
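Chicken DT40 Tdp1-/- cells stably complemented with human TDP1 were seeded at 400 cells/well in medium containing 20 nM camptothecin, exposed to pin-transferred compounds, and grown at 37 °C for at least 48 hr. Viability was read as ATP luminescence.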
DRD3 agonist = qHTS of D3 Dopamine Receptor Agonist: qHTS | D3R DiscoveRx beta-arrestin cells, luminescence, 90 min | max activation, % | AID 652048, 2013 | hit rate 0.58% among 410,000; in the data active = max activation above about 30%; note: 0% is about no effect
Target sequence (P35462 whole entry, looked up): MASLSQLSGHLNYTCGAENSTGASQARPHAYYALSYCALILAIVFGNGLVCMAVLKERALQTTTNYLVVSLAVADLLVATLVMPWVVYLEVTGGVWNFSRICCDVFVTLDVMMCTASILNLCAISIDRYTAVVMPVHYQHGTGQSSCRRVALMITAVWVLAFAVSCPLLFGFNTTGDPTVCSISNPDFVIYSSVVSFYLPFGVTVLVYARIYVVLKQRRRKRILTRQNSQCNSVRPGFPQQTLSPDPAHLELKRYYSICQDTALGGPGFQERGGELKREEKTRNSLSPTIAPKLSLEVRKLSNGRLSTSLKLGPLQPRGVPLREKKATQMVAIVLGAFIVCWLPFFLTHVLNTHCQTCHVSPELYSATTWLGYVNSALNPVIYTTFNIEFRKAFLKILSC
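Cells at 1500/well, incubated overnight, then treated with pinned compounds (dopamine as control) for 90 min at 37 degrees C. DiscoveRx reagent added for 30 - 60 minutes at room temperature; luminescence read.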
ClpP mod = qHTS Assay for Activators of ClpP; ATP-dependent Clp protease proteolytic subunit (Bacillus subtilis (strain 168)), P80244; purified B. subtilis ClpP, FRET peptide cleavage, 20 min; Potency, µM (top dose mostly 57.5 µM), without a hit: at the highest dose activity change, negative = active; hit rate 1.9% among 340,000; AID 651965, 2013; active = well fitted falling curve with a large enough effect; inconclusive = small, poorly fitted or top-dose-only effect; inactive = no such curve, though single readings can be large or run the other way; note: potency is the fitted concentration of half-maximal effect; the source files actives as falling curves though it sought activators and does not explain the sign; nearly all actives have a fitted effect of over 65% in size
Target sequence (P80244 whole entry, looked up): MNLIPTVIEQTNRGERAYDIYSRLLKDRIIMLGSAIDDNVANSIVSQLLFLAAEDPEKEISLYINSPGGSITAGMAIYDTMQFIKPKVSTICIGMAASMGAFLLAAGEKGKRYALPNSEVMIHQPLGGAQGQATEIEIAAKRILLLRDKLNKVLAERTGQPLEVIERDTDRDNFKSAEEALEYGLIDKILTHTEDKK
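FRET quenching reversal measured ClpP activation: 10 microg/mL B. subtilis ClpP at pH 8 with the FRET-FV decapeptide, read at 430 nm after 320 nm excitation. The 20-min minus 0-min signal was scaled between DMSO/no-enzyme wells and ADEP (5.8 microM final).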
DRD3 antagonist = qHTS of D3 Dopamine Receptor Antagonist: qHTS. hit rate 2.5% among 360,000. D(3) dopamine receptor (Homo sapiens), P35462. D3R cells, DiscoveRx beta-arrestin luminescence, antagonist mode; hits give low values. max response, negative = inhibition, %; in the data active = max response below about -50%; inconclusive = no clear call, values can overlap the other calls; note: % is set by controls: 0 for no effect and ±100 for the full control effect
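Cells expressing the human receptor were seeded at 1500 cells/well, incubated overnight at 37 degrees C in 5% CO2, then exposed to library compounds with dopamine controls for 90 minutes at 37 degrees C before luminescent detection.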
* hit, by the source's call. Shown are actives, neighbours in structure and some others; about 21% of the full set was active somewhere. Unless noted, calls come from the whole dose curve; as a rule, active = well fitted inhibition curve with a large enough effect; inconclusive = small, poorly fitted or top-dose-only effect; inactive = flat fitted curve, though single readings scatter.

Screening CN(C)C(CNC(=O)c1coc2ccccc2c1=O)c1ccccc1 (centres undefined) returned TDP1 cell noCPT -15.5%, IL1B secr inh 26.4, TDP1 cell CPT 2.3%, DRD3 agonist 6.7 and DRD3 antagonist -6.3.
Screening Cc1cccc(C)c1OCC(=O)Nc1c(C(=O)c2ccc(Br)cc2)oc2ccccc12 returned TDP1 cell noCPT inconclusive, TDP1 cell CPT -5.6%, DRD3 agonist -12.8 and ClpP mod 0.4%.
C=CCn1c(SCC(=O)O)nnc1-c1ccc(C(C)(C)C)cc1 was read as TDP1 cell noCPT inconclusive, IL1B secr inh 26.9, TDP1 cell CPT -12.2%, DRD3 agonist 0.9, ClpP mod -4.9% and DRD3 antagonist 42.9.
`COc1cccc(C(CNc2ccc(S(=O)(=O)N3CCN(C)CC3)cc2[N+](=O)[O-])N(C)C)c1` (centres undefined) gave TDP1 cell noCPT inconclusive, IL1B secr inh -16.4, TDP1 cell CPT 23.1µM*, DRD3 agonist -27.5, ClpP mod -2.4% and DRD3 antagonist -17.6.
CCN(c1ccc(OC)cc1)S(=O)(=O)c1cc(-c2cc(C)no2)ccc1C(C)C was read as TDP1 cell noCPT 20.6µM*, IL1B secr inh 2.0, TDP1 cell CPT inconclusive, DRD3 agonist -8.7, ClpP mod -0.4% and DRD3 antagonist -29.3.
Cc1csc2nc(COC(=O)c3cccc(NC(=O)COc4ccc(Cl)cc4)c3)cc(=O)n12 was read as TDP1 cell noCPT -0.6%, TDP1 cell CPT -4.6%, DRD3 agonist 0.5 and ClpP mod 0.3%.
For O=C(CSc1nnc(-c2cnccn2)n1Cc1ccco1)c1ccc(Cl)cc1 the results were TDP1 cell noCPT inconclusive, IL1B secr inh -7.0, TDP1 cell CPT 23.1µM*, DRD3 agonist -8.6, ClpP mod 1.2% and DRD3 antagonist -63.4*.
`COc1cc(C(C#N)N2N=C(c3ccccc3)CC2c2ccccc2)ccc1O` (centres undefined) gave TDP1 cell noCPT -14.4%, IL1B secr inh -0.3, TDP1 cell CPT inconclusive, DRD3 agonist 3.2, ClpP mod -9.5% and DRD3 antagonist -22.7.
Screening CSc1ccc(CCCCCCOC(=O)C(C)(C)C)cc1 returned TDP1 cell noCPT -11.6%, IL1B secr inh 1.3, TDP1 cell CPT -15.5%, DRD3 agonist 7.6, ClpP mod -0.9% and DRD3 antagonist -9.2.
Screening CC(C)(C)c1ccc(Cn2c(=O)cnc3ccccc32)cc1 returned TDP1 cell noCPT 16.4µM*, IL1B secr inh 29.7, TDP1 cell CPT 16.4µM*, DRD3 agonist -6.0 and DRD3 antagonist 0.2.
For C=Cn1c(C(=O)O)ccc1-c1ccc(CC)cc1 the results were TDP1 cell noCPT 2.2%, IL1B secr inh 0.0, TDP1 cell CPT -3.6%, DRD3 agonist -11.3, ClpP mod -6.9% and DRD3 antagonist 5.8.
`COc1ccc(S(=O)(=O)CCc2nnc(NC(=O)c3ccc(F)cc3)s2)cc1` gave TDP1 cell noCPT 3.1%, IL1B secr inh 18.2, TDP1 cell CPT 7.6%, DRD3 agonist 7.6 and DRD3 antagonist 9.7.
Screening O=C(CCS(=O)(=O)c1nc(-c2ccc3c(c2)OCO3)cc(C(F)(F)F)n1)Nc1ccc(F)c(Cl)c1 returned TDP1 cell noCPT 5.8µM*, TDP1 cell CPT 2.59µM*, DRD3 agonist -23.8 and ClpP mod 4.5%.
Screening Fc1cccc(NC(=S)NCc2ccccc2Cl)c1 returned TDP1 cell noCPT -27.7%, IL1B secr inh inconclusive, TDP1 cell CPT inconclusive, DRD3 agonist -7.7, ClpP mod 1.1% and DRD3 antagonist -2.8.
CCN(CC)S(=O)(=O)c1ccc(-c2nnc(SCC(N)=O)n2CC)cc1 was read as TDP1 cell noCPT -0.3%, IL1B secr inh 11.2, TDP1 cell CPT 2.4%, DRD3 agonist 5.1 and DRD3 antagonist -5.2.
Screening CCCCNc1cccc2c1S(=O)(=O)N(CCCC)CC(COCc1ccccc1)O2 (centres undefined) returned TDP1 cell noCPT 16.4µM*, IL1B secr inh 1.6, TDP1 cell CPT inconclusive, DRD3 agonist -5.3, ClpP mod 5.5% and DRD3 antagonist -7.5.
CCCn1c(SCC(=O)NC2CCCCC2)nnc1-c1ccncc1 was read as TDP1 cell noCPT -78.0%, IL1B secr inh 30.0, TDP1 cell CPT 29.1µM*, DRD3 agonist 2.2, ClpP mod -3.6% and DRD3 antagonist -25.4.
For COC(=O)Cn1cc(S(=O)(=O)NCc2ccc(C)cc2)c2cc([N+](=O)[O-])ccc21 the results were TDP1 cell noCPT 9.9%, IL1B secr inh 2.4, TDP1 cell CPT -22.7%, DRD3 agonist -1.3, ClpP mod -2.5% and DRD3 antagonist -6.5.
Cc1noc(C)c1-c1ccc2ncnc(NCc3cccs3)c2c1 was read as TDP1 cell noCPT 23.1µM* and TDP1 cell CPT 11.6µM*.
`O=C(NC(=S)N1CCOCC1)c1ccccc1Cl` gave TDP1 cell noCPT 18.0%, IL1B secr inh -2.2, TDP1 cell CPT -9.6%, DRD3 agonist 6.5, ClpP mod 0.0% and DRD3 antagonist 10.1.
For CSc1nnc2c3c4c(sc3nc(-n3nc(C)cc3C)n12)COC(C)(C)C4 the results were TDP1 cell noCPT 29.1µM*, IL1B secr inh 4.6, TDP1 cell CPT inconclusive, DRD3 agonist -7.5, ClpP mod 0.4% and DRD3 antagonist -14.2.
`CCOC(=O)N1CCN(C(=O)CCSc2ccc(C)cc2)CC1` gave TDP1 cell noCPT 23.1µM*, IL1B secr inh -5.2, TDP1 cell CPT 23.1µM*, DRD3 agonist 2.1, ClpP mod -2.6% and DRD3 antagonist 0.9.
Screening COc1ccc(COC(=O)c2cc(S(=O)(=O)N3CCCCC3)ccc2N2CCOCC2)cc1 returned TDP1 cell noCPT 16.4µM*, IL1B secr inh -2.9, TDP1 cell CPT 18.4µM*, DRD3 agonist -5.2, ClpP mod -10.0% and DRD3 antagonist 8.8.
Screening Nc1nc(SCc2cccc([N+](=O)[O-])c2)n[nH]1 returned TDP1 cell noCPT 18.2%, IL1B secr inh 5.0, TDP1 cell CPT -17.2%, DRD3 agonist -0.7, ClpP mod -0.9% and DRD3 antagonist 4.1.
Cc1ccc2c(CC(=O)Nc3ccc(S(=O)(=O)N4CCCCC4C)cc3)coc2c1 (centres undefined) was read as TDP1 cell noCPT inconclusive, TDP1 cell CPT inconclusive, DRD3 agonist 1.5 and ClpP mod -3.2%.
